Assay outcomes as filed in PubChem.
An excerpt weighted towards active compounds, which were near 19% of everything screened.
KB-3-1 cytotox: kills parental KB-3-1 adenocarcinoma cells; KB-3-1 viability, CellTiter-Glo ATP luminescence, 72 h; Potency, µM (titrated, usually from 46.1 µM), most hits filed as cytotoxic; actives 1.4% (n = 400,000); also: nearly all actives have a fitted effect of over 60% in size
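Cytotoxicity in the drug-sensitive parental line KB-3-1 was scored as loss of CellTiter-Glo luminescence following 72 h incubation with compound. Values come from curve fitting of normalized concentration-response data.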
TDP1 cell CPT: growth inhibition of DT40 Tdp1-/-;hTDP1 cells with camptothecin (screen for TDP1 inhibitors) | AID 686979 | actives 12% (n = 420,000) | chicken DT40 Tdp1-/-;hTDP1 cells + 20 nM CPT, ATP luminescence, 48 h | Potency, µM (top dose mostly 46.2 µM), inactives show at the top dose activity change, negative = growth inhibition, usual class: inhibitors; also: nearly all actives have a fitted effect of over 55% in size
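Cell growth measured by CellTiter-Glo luminescence after a minimum 48 h, 37 C compound exposure with 20 nM CPT in Tdp1-knockout DT40 cells stably expressing hTDP1, seeded 400/well; qHTS titration format.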
DT40 TDP1 no CPT: qHTS for Inhibitors of human tyrosyl-DNA phosphodiesterase 1 (TDP1): qHTS in cells in absence of CPT; DT40 Tdp1-/- hTDP1 cells, no CPT, ATP luminescence, 48 h; Potency, µM (highest dose often 46.2 µM), without a hit: at the highest dose activity change, negative = growth inhibition, most hits filed as inhibitors; actives 15% (n = 420,000); AID 686978, 2013; also: nearly all actives have a fitted effect of over 55% in size
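Seeded 400 DT40-hTDP1 cells/well (vehicle DMSO, no 20 nM CPT); pinned compounds; ≥48 hr at 37 °C; CellTiter-Glo luminescence as viability measure.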
KB-V1 MDR tox: KB-V1 MDR subline cytotoxicity; KB-V1 MDR cells viability, CellTiter-Glo, 72 h; Potency, µM (doses to about 46.1 µM), most hits filed as cytotoxic; actives 3.4% (n = 400,000); also: nearly all actives have a fitted effect of over 60% in size
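Drug-selected KB-V1 cells, grown in DMEM lacking phenol red with 10% FBS, receive compound titrations; after three days at 37 degrees C, surviving cell ATP is quantified by CellTiter-Glo luminescence and responses normalized and curve-fitted.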
HT1080NT lethal: kills 2HG-producing HT-1080-NT fibrosarcoma cells; HT-1080-NT fibrosarcoma viability, CellTiter-Glo ATP luminescence, 48 h; Potency, µM (doses to about 46.1 µM), for the others: at the highest dose activity, negative = less viability, usual class: cytotoxic; actives 1.6% (n = 360,000); AID 686970;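 also: NT is the 2HG producing partner of a matched IDH1 knockdown line; 0% = DMSO-treated cells and -100% = media-only wells without cells; nearly all actives have a fitted effect of over 55% in size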
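HT-1080-NT fibrosarcoma cells (2HG-overproducing), 750 cells/well in RPMI with 5% FBS, dosed after 2 h and incubated 48 h at 37C. CellTiter-Glo luminescence normalized to DMSO and no-cell wells; concentration-response curves fitted and classed.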
HT1080 IDH1KD tx: HT-1080 IDH1 knockdown cell toxicity (counter line); HT-1080 IDH1 knockdown viability, ATP luminescence, 48 h; Potency, µM (top dose mostly 46.1 µM), without a hit: at the highest dose activity, negative = toxicity, most hits filed as cytotoxic; actives 2% (n = 360,000);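 also: 0% = DMSO wells and -100% = cell-free medium wells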
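Cytotoxicity counter-line: IDH1KD HT-1080, 48 h, CellTiter-Glo. Curves classed by r2, magnitude and activity.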
An asterisk follows results filed as active; i = inactive; u = inconclusive; x = not tested or not shown. Calls follow the shape of the dose curve; as a rule, active = well fitted curve in the direction sought with a large enough effect; inconclusive = small, poorly fitted or top-dose-only effect, or another doubt; inactive = no such curve, though single readings can be large; an effect the other way counts as inactive or inconclusive. Unless noted, % is scaled to controls: 0 for no effect and ±100 for the full control effect; potency is read from the fitted curve at half-maximal effect.

SMILES	KB-3-1 cytotox	TDP1 cell CPT	DT40 TDP1 no CPT	KB-V1 MDR tox	HT1080NT lethal	HT1080 IDH1KD tx
COc1ccc(CN/C(C)=C(/C#N)C(N)=O)cc1OC	i	-12%	-22%	i	17%	8%
CCCc1ccc(C(=O)CCC(=O)NNC(=O)c2ccncc2)cc1	10µM*	-7%	25%	u	9%	14%
CCOC(=O)c1csc(NC(=O)Nc2cccc(Cl)c2)n1	i	u	u	i	2%	-13%
COc1cccc(-c2ccc3ncnc(NC4CC4)c3c2)c1	x	16µM*	12µM*	x	x	x
COc1cc(/C=N/Nc2snc(SC)c2C#N)cc(OC)c1OC	u	u	1.8µM*	i	u	4.6µM*
C=CCSc1nnc(NC(=O)CSc2nc(CCC)cc(=O)[nH]2)s1	u	u	u	21µM*	-28%	-19%
O=[N+]([O-])c1ccc(NN=Cc2cccc(O)c2)nc1	i	23µM*	u	i	-15%	-28%
COc1ccc(C(=O)Nc2ccccc2N2CCN(C(=O)c3ccccc3)CC2)cc1Br	u	u	u	i	-18%	-24%
COc1cc2c(C(=O)N(C)c3ccc(F)cc3)cn(C)c(=O)c2cc1OC	i	-12%	-16%	i	5%	7%
COc1cc(-c2ncc3ccccn23)cc(OC)c1OC	i	-17%	-4%	15µM*	3%	1%
Cc1ccc2nc(-c3ccncc3)cc(C(=O)NCCc3ccc(F)cc3)c2c1	i	u	u	u	-3%	-7%
CCCCN1C(=S)NC[C@@H]1Cc1cccc2ccccc12	i	u	u	i	4%	0%
CCCn1c2c(c(O)c(C(=O)Nc3ccccc3)c1=O)CCCC2	i	0%	-22%	15µM*	0%	-1%
N#CC1=C(N)Oc2ccc3ccccc3c2C1c1cccnc1 (stereo not drawn)	u	3.7µM*	5.2µM*	5.2µM*	8.2µM*	u
CC(=O)c1c(C(C)=O)c(C)n(-c2ccc(C)c(NC(=O)c3ccccc3Cl)c2)c1C	i	u	u	3.7µM*	0%	-22%
Cc1ccc(C2CC2c2n[nH]c(=S)n2-c2ccc(Cl)cc2)cc1 (stereo not drawn)	u	u	u	16µM*	-21%	u
COc1ccc2c(CC(=O)N3CCN(S(=O)(=O)c4ccc(F)cc4)CC3)coc2c1	i	-19%	-7%	i	2%	4%
Cc1nc(C(=O)N2CCCC(N3CCN(c4ccccc4C)CC3)C2)cs1 (stereo not drawn)	x	15µM*	u	x	0%	3%
OCCN(CC(O)Cn1ccc2ccccc21)CC(O)Cn1ccc2ccccc21 (stereo not drawn)	i	-6%	u	15µM*	-3%	-16%
CN(CC(=O)Nc1sc2c(c1C#N)CCCCC2)Cc1nc2ccccc2c(=O)[nH]1	i	u	18µM*	16µM*	-7%	-16%
CCCCC(=O)N(C)c1c(C)nc2ccc(C(=O)N3CCN(S(=O)(=O)CC)CC3)cn12	i	11%	0%	i	11%	u
Cc1cnc(NC(=O)Cc2ccccc2F)s1	i	7.3µM*	21µM*	i	-25%	-7%
NC(=O)c1c(NC(=O)c2ccncc2)sc2c1CCCC2	i	u	16µM*	u	1%	7%
CCOCCN1CCN(c2c(CC)c(C)nc3cc(-c4cc(OC)cc(OC)c4)nn23)CC1	i	21µM*	15µM*	i	u	-26%
CC(C)(C)C(=O)OCCNc1nc(-c2ccccc2)nc2ccccc12	i	u	21µM*	u	11%	8%
SMILES	KB-3-1 cytotox	TDP1 cell CPT	DT40 TDP1 no CPT	KB-V1 MDR tox	HT1080NT lethal	HT1080 IDH1KD tx
O=C(NC1CCCC1)c1cccc2c1C(=O)c1ccc(/C=C/c3ccccc3)cc1S2(=O)=O	u	u	18µM*	i	3%	1%
O=C(CC(Sc1ccccc1)c1cccs1)c1ccco1 (stereo not drawn)	i	18µM*	26µM*	i	u	u
CCN(c1cccc(C)c1)S(=O)(=O)c1cc2c(cc1C)n(C)c(=O)c(=O)n2C	i	-5%	-22%	u	x	x
Cc1cc(N2CCCC2=O)cc(C)c1S(=O)(=O)Nc1c(C)nn(C)c1C	i	-17%	-24%	i	17%	5%
CCOC(=O)CC1=C(C(=O)OCC)C(c2cccnc2)C(C#N)=C(N)O1 (stereo not drawn)	i	-1%	1%	i	5%	8%
CC(Sc1nnnn1C1CC1)C(=O)N1c2ccccc2NC(=O)C1(C)C (stereo not drawn)	i	-19%	-1%	21µM*	6%	-1%
COc1ccccc1N1CCN(CC(=O)Nc2cc(F)ccc2C)CC1	i	u	u	i	-20%	-20%
Cc1nc(S(=O)(=O)N2CCN(c3ccc(Cl)cc3)CC2)cn1C	i	-23%	-12%	i	x	x
COc1ccc(CCNC(=O)c2ccc3[nH]c(C)c(C)c3c2)cc1OC	i	u	23µM*	i	x	x
Cc1[nH]c2ccc(C(=O)NCCCN3CCN(C)CC3)cc2c1C	i	0%	18%	u	-1%	11%
Cc1n[nH]c(=O)c2c(NC(=O)CSc3nc4ccccc4c(=O)n3CCCOC(C)C)oc(C)c12	i	u	u	i	8%	0%
Cc1ccc(CSc2nc3ccc(NC(=O)COc4ccccc4)cc3s2)cc1	i	15µM*	u	u	x	x
CCN(Cc1ccccc1)C(=O)COC(=O)c1c(C)nsc1NC	i	15µM*	21µM*	i	-7%	-1%
